In article PMC7826789 (International Journal of Molecular Sciences, 2021):

system: CDC2L2; settings: Compound Concentration (nM):1000
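Also: KINOMEscan scanMAX binding as percent activity remaining versus control; lower means stronger binding.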

Row | SMILES | Percent Control [%]
1 | COc1ccccc1-c1cc(/C=C2\C(=O)Nc3ncc(Br)cc32)cc(Br)c1O [GW442130X] | 100
2 | CN1CCN(C(=O)c2ccc(NC(=O)Nc3ccc(N(C)c4ccnc(Nc5ccc(CS(C)(=O)=O)cc5)n4)cc3)cc2)CC1.Cl [GW830263A] | 51
3 | Cc1cc(O)cc(C)c1/C=C/c1cncc(C(N)=O)c1 [GW435821X] | 97

system: T1, CDC2L5; settings: Compound Concentration (nM):1000
T1 construct: gene CDK13

Row | SMILES | Percent Control [%]
4 | O=C(Nc1n[nH]c2nc(-c3ccc(O)cc3)c(Br)cc12)C1CC1 [SB-725317] | 90
5 | COc1cccc(-c2c[nH]c3c(N/N=C/c4ccncc4)ncnc23)c1 [GW814408X] | 87
6 | Cl.O=C(O[C@H]1CN[C@H](C#Cc2cc3ncnc(Nc4ccc5c(cnn5Cc5ccccc5)c4)c3s2)C1)N1CCOCC1 [GSK200398A] | 97
7 | CCS(=O)(=O)c1ccc(OC)c(Nc2ncc(-c3cccc(OC)c3)o2)c1 [GW580509X] | 100
8 | COc1ccc2cc(-c3c(-c4ccncc4)nc(-c4ccc(S(C)(=O)=O)cc4C)n3C)ccc2c1 [SB-633825] | 91
9 | COc1ccc(COc2ccc(Cc3cnc(N)nc3N)cc2OC)cc1 [GW632580X] | 72
10 | C[C@@H](Oc1cc(-n2cnc3ccc(OC4CCN(C)CC4)cc32)sc1C(N)=O)c1ccccc1Cl [GSK579289A] | 79
11 | CCS(=O)(=O)c1ccc(OC)c(Nc2ncc(-c3cccc(F)c3)o2)c1 [GW621970X] | 100
12 | COc1cc(N2CCN(C(C)C)CC2)ccc1Nc1nc(Nc2ccc(F)cc2C(=O)NC[C@@H](O)CO)c2cc[nH]c2n1 [GSK1392956A] | 64
13 | COc1cc2ncn(-c3cc(O[C@H](C)c4ccccc4Cl)c(C(N)=O)s3)c2cc1OC [GSK237701A] | 75
14 | Cl.O=C(Nc1ccc(Oc2ccc3[nH]c(NC(=O)c4ccccc4)nc3c2)cc1)Nc1cc(C(F)(F)F)ccc1F [GW709042A] | 100
15 | COc1cc(C)c(N(C)C(=O)CN(C)C)cc1Nc1nc(Nc2cccc(F)c2C(N)=O)c2cc[nH]c2n1 [GSK2219385] | 50
16 | CCc1ccc(Oc2nccc(-c3c(-c4ccc(F)cc4)ncn3C3CCNCC3)n2)cc1 [SB-242719] | 100
17 | CC1=C(C(=O)Nc2ccc3[nH]ncc3c2)C(c2ccc3ccccc3c2)CC(=O)N1 (stereo not drawn) [GSK270822A] | 85
18 | Nc1ncnc2occ(-c3ccc(NC(=O)Nc4cc(C(F)(F)F)ccc4F)cc3)c12 [GW770249X] | 1.4
19 | O=C1Nc2ccc(C(=O)c3ccco3)cc2C1=Cc1cc(Cl)c(O)c(Cl)c1 [GW406108X] | 99
20 | COc1ccc2[nH]c3c4[nH]c5ccc(OC)cc5c4c4c(c3c2c1)C(=O)NC4=O [GW296115X] | 100
21 | CN(C)CCNC(=O)Nc1ccc(N(C)c2ccnc(Nc3ccc(CS(C)(=O)=O)cc3)n2)cc1.Cl [GW830900A] | 100
22 | Cl.c1ccc(Cc2nc3ccc(Nc4ncnc5ccccc45)cc3[nH]2)cc1 [GR269666A] | 100
23 | COc1ccc2c(-c3ccnc(Nc4cccc(OC(F)(F)F)c4)n3)cnn2n1 [GW810372X] | 100
24 | COc1cccc(-n2ncc3c(N/N=C/c4ccncc4)ncnc32)c1 [GW784752X] | 83
25 | COc1cc(/C=N/Nc2ncnc3[nH]ncc23)ccc1O [GW578748X] | 100
26 | NS(=O)(=O)c1ccc(N/N=C2\C(=O)Nc3ccc(C(=O)NCCc4c[nH]cn4)cc32)cc1 [GW300660X] | 79
27 | NS(=O)(=O)c1ccc(N/N=C2\C(=O)Nc3ccc(-c4cnco4)cc32)cc1 [GW276655] | 56
28 | NS(=O)(=O)c1ccc(Nc2ncc(-c3ccccc3)o2)cc1 [GW572399X] | 26
29 | C/C(Nc1ccc(S(N)(=O)=O)cc1)=C1/C(=O)Nc2ccccc21 [GW335962X] | 65
30 | Cl.O=S1CCN(Cc2ccc(-c3ccc4ncnc(Nc5ccc(OCc6ccccc6)c(F)c5)c4c3)o2)CC1 [GW576924A] | 100
31 | CN(C)c1cc2c(Nc3ccc4c(cnn4Cc4ccccc4)c3)ncnc2cn1 [GW282974X] | 67
32 | CCn1c(-c2nonc2N)nc2c(C#CC(C)(C)O)nc(OCCNC)cc21.Cl [GSK949675] | 100
33 | CC(C)COC(=O)c1ccc2c(c1)/C(=C/Nc1ccc(S(N)(=O)=O)cc1)C(=O)N2 [GW416981X] | 65
